According to PubChem BioAssay AID1490 (National Center for Advancing Translational Sciences (NCATS), 2009):
Hit rate of the full screen: of about 310,000 compounds, about 11,000 (3.5%) were called active. About 4% were inconclusive and are not listed. Calls follow the shape of the dose curve; as a rule, active = well fitted inhibition curve with a large enough effect; inconclusive = small, poorly fitted or top-dose-only effect, or another doubt; inactive = no such curve, though single readings can be large or run the other way. What follows is part of a selection rich in actives, with near analogues and random picks from the rest.

Target: 4'-phosphopantetheinyl transferase ffp (Bacillus subtilis) (UniProt Q9F4F7)
Experiment: qHTS Assay for Inhibitors of Bacillus subtilis Sfp phosphopantetheinyl transferase (PPTase);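 also: the enzyme is Sfp with the accession as filed and its product quenches rhodamine fluorescence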;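 as to Largest response in the series, negative = inhibition: 0% = enzyme reaction without inhibitor and -100% = no enzyme wells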
Conditions: Biochemical Sfp PPTase activity
Source text: Assay Submitter: Michael Burkart, University of California, San Diego
Screening Center PI: Austin, C.P.
Screening Center: NIH Chemical Genomics Center [NCGC]
The covalent attachment of a phosphopantetheinyl (4'-PP) arm to a variety of synthases and other proteins is a key posttranslational protein modification. The 4'-PP is installed on the proteins post-translationally from coenzyme A (CoA) on a conserved serine residue by action of phosphopantetheinyl transferase (PPTase) enzymes. Phosphopantetheinylation is essential for synthase activity, and removal of the PPTase gene precludes natural product synthesis in microorganisms, or in the case of fatty acid biosynthesis, renders the organism unviable. PPTase enzymes belong to a distinct structural superfamily. Within bacteria, these enzymes are grouped into two classes based upon primary structure, the AcpS-Type and Sfp-Type PPTases.
Sfp-type PPTases, corresponding to an activator of surfactin production in Bacillus subtilis, are responsible for modifying type I polyketide and nonribosomal peptide synthases of prokaryotes. Sfp-type PPTases are responsible for the activation of a variety of pathogen-associated virulence factors. Among these compounds are toxins such as mycolactone from Mycobacterium ulcerans, siderophores such as vibriobactin from Vibrio cholerae or mycobactin from Mycobacterium tuberculosis, as well as the mycolic acids which form the waxy cell wall of Mycobacteria. The biosyntheses of these natural products are considered attractive targets for drug design.
In search of small molecule Sfp-PPTase inhibitors, a fluorescence quenching assay was developed for detection of Bacillus subtilis Sfp-PPTase enzymatic activity in a miniaturized high-throughput format. The consensus ybbr acceptor peptide […] was N-terminally labeled with Black Hole Quencher-2 (BHQ-2) and used in combination with rhodamine-labeled coenzyme A as a co-substrate.
Inhibition of Sfp-PPTase was detected by recording the fluorescence intensity change over a 30-minute reaction period at a 525 nm excitation and 598 nm emission. Reagents were supplied by Michael Burkart and Timothy Foley, University of California at San Diego.
This BioAssay deposition is for validation of the developed Sfp-PPtase assay.
Assay Buffer: 50 mM Hepes-Na pH 7.6, 10 mM MgCl2, 0.01% Nonidet P-40, and 0.01% BSA.
3 uL of Sfp-PPTase enzyme (final concentration 15 nM) and 1 uL of substrate mixture (final concentration for rhodamine-CoA and BHQ-2-YbbR 5 uM and 12.5 uM, respectively) dispensed in columns 1, 2, 5 - 48. Columns 1 and 2 used to generate neutral control (uninhibited reaction)
Three uL of reagents, consisting of buffer (in columns 3 and 4 as negative control) and Sfp-PPTase (in columns 1, 2, 5 - 48) were dispensed into 1,536-well Greiner black solid bottom plate. Compounds (23 nL) were transferred via Kalypsys pintool equipped with 1,536-pin array. The plate was incubated for 15 min at room temperature, followed by the addition of 1 uL substrate to start the reaction. The plate was then centrifuged at 1000 rpm for 15 seconds, and the fluorescence intensity recorded on a ViewLux High-throughput CCD imager (Perkin-Elmer) using standard BODIPY optics (525 nm excitation and 598 nm emission). The plate was then incubated for 30 minutes, and a second read on the ViewLux was performed. The fluorescence intensity difference over the 30-minute period was used to calculate the respective reaction rate for each well.
Potency is read from the fitted curve at half-maximal effect.

Largest response in the series, negative = inhibition, inactive:
COC(=O)c1ccc(CNC(=O)c2ccc3oc(C(C)C)nc3c2)cc1 14.1%
Cn1c(CC(=O)Nc2ccc(F)cc2)nnc1SCC(=O)NC1CCCCC1 16%
O=C(CN1CCOCC1)N/N=C/c1ccc(-c2ccc(Br)cc2)o1 -29.3%
C/[N+]([O-])=C\c1ccc([N+](=O)[O-])o1 10%
CCCCn1c(-c2cccc(C)c2)nc2cc3[nH]c(=O)c(C(C)C)nc3cc21 -18.3%
NS(=O)(=O)c1ccc(NC(=S)NC(=O)c2cccnc2)cc1 -95.1%
Cc1cccc(C)c1NC(=S)N1CCCCCC1 11.7%
CC(=O)NC(Cc1c[nH]c2ccccc12)C(=O)O (centres undefined) 23%
COC(=O)[C@]1(S(=O)(=O)c2ccccc2)C[C@@H]2ON=C(c3ccc(OC)cc3)[C@@H]2C1 -3.07%
CCn1c(SCc2ccccc2)nc2c(c1=O)SCC2 11.2%
Nc1ccccc1Sc1ccc(C(F)(F)F)cc1[N+](=O)[O-] 4.01%
CCOC(=O)C(C)n1cnc2c(nnn2-c2cccc(OC)c2)c1=O (centres undefined) 30.5%
O=C(CSc1nnc(-c2cccnc2)n1Cc1ccco1)c1ccc(Cl)cc1 5.12%
O=C(CCC1CCCN(C(=O)c2ccc(F)c(F)c2)C1)N1CCN(c2ccccn2)CC1 (centres undefined) 7.09%
O=C(Cc1ccc(Br)cc1)NCCN1CCOCC1 14.6%
O=C(c1ccc(Cl)cc1)c1cnc(Nc2ccccc2)s1 -3.35%
Cc1ccc(S(=O)(=O)Nc2nc3ccccc3nc2N2CCc3ccccc3C2)cc1 9.29%
COC(=O)c1ccc(COc2ccc(/C=C/C(=O)c3ccc(OC)c(CSCC(=O)O)c3)cc2OC)cc1 -20.4%
Cc1ccc(C(=O)Oc2ccc(C(=S)N3CCOCC3)cc2)cc1 -21.7%
CN(Cc1ccccc1)C(=O)CSc1nc2ccccc2[nH]1 9.63%
C=CCc1ccccc1OCC(=O)N/N=C/c1ccccc1OCC -17.8%
CCCn1c(SCC(=O)N2CCc3ccccc32)nnc1-c1ccncc1 15.4%
CC(C)=CCCC(C)CN1CCC(n2nccc2NC(=O)c2ccccc2)CC1 (centres undefined) 9.72%
COC(=O)c1c(C)[nH]c(C)c1-c1ccc([N+](=O)[O-])cc1 9.93%
O=C(c1cccc(C(=O)N2CCN(c3ccc(F)cc3)CC2)c1)N1CCN(c2ccc(F)cc2)CC1 -15.2%
COc1ccccc1NC(=O)C(C)OC(=O)CC1CCCC1 (centres undefined) 16.2%
Cc1cc(C)cc(OCC(=O)NC(C)c2ccccc2)c1 (centres undefined) -3.71%
Cc1nc(-c2ccc(Cl)cc2)sc1C(=O)NN 5.7%
Cc1ccc2cccc(OCCCOc3ccccc3CO)c2n1 13.6%
CN1CCN(c2ncc3nc(-c4ccc(Cl)cc4)c(=O)n(-c4ccccc4)c3n2)CC1 -4.61%
Cc1ccc(NC(=O)C2CCCN2S(=O)(=O)c2cccc3cccnc23)c(C)c1 (centres undefined) 10.9%
O=C(Nc1ccc(C(=O)N2CCCCC2)cc1)c1cccc([N+](=O)[O-])c1 17.2%
O=C(Nc1ccc(Cl)cc1)c1cccc(OC(=S)N2CCOCC2)c1 5.61%
COc1ccc(C(=O)O/N=C(\N)Cc2ccc(Cl)cc2Cl)cc1OC 0.628%
CN(C)S(=O)(=O)c1ccc(C(=O)NCCN=C2NS(=O)(=O)c3ccccc32)cc1 2.12%
COc1ccc(Cn2c(=O)cc(C)[nH]c2=S)cc1 -4.49%
Cc1cc(C(F)F)nn1CC(=O)NC1CCCCCC1 15.4%
CN(Cc1ccco1)c1cc(-c2ccccc2C(F)(F)F)ncn1 -8.82%
CCCCCC1CC(COc2ccccc2)OC1=O (centres undefined) 11.1%
Cc1cc(C)c([N+](=O)[O-])cc1-c1ccc(/C=N/NC(=O)c2nonc2N)o1 -8.88%
NS(=O)(=O)c1ccc(CCNS(=O)(=O)c2cccc3cccnc23)cc1 2.24%
CCOc1ccccc1N1CCN(C(=S)Nc2ccc(S(N)(=O)=O)cc2)CC1 -3.97%
Cc1ccc(NC(=S)NC(=O)/C=C/c2ccc(Cl)cc2)cc1 -9.72%
Cc1ccc(CNC(=O)[C@@H](NC(=O)Cc2ccccc2)C(C)C)cc1 19.7%
Cc1n[nH]c(=O)c2c1nnn2Cc1ccc(F)cc1 6.71%
CCc1ccc(OCC(=O)NCC(c2ccc(Cl)cc2)N2CCCCC2)cc1 (centres undefined) -3.22%
O=C(Cn1cnc2ccccc21)N/N=C/c1ccco1 15.1%
O=C(c1ccc(F)cc1)N1CCCC(C(=O)N2CCCCC2)C1 (centres undefined) 1.26%

Potency, active:
CSc1nsc(SC)c1NC(=O)OC1CCCCC1 56.2 µM
C=CCn1c(CSc2nc3ccccc3s2)nnc1SCC(=O)NCc1ccco1 15.8 µM
O=C(CC(n1cncn1)C(Cl)(Cl)Cl)c1ccc([N+](=O)[O-])cc1 (centres undefined) 44.7 µM
COc1ccccc1-c1nnc(NC(=O)c2ccc3ncsc3c2)o1 79.4 µM
CC(C)c1ccc(N2CCN(C(=O)c3ccccc3NC(=O)/C=C(\C(=O)O)c3ccccc3)CC2)cc1 56.2 µM
Cn1cc(-c2nc3cnc(N4CCNCC4)nc3n(CCc3ccccc3)c2=O)c2ccccc21 39.8 µM
CN1CCc2c(sc3c2c(NCc2ccco2)nc2nnnn23)C1 11.2 µM
CCOC(=O)Cc1csc(NC(=O)CSc2nc(C)cc(=O)[nH]2)n1 17.8 µM
COc1c(O)ccc2c1CN1CCc3cc4c(cc3C1C2)OCO4 (centres undefined) 35.5 µM
CCOc1cc(C(=S)N2CCOCC2)ccc1O 14.1 µM
O=C(Oc1ccc(C(=S)N2CCOCC2)cc1)c1ccc(F)cc1 50.1 µM
